Data from article PMC5540273 (PLoS ONE, 2017).

Assays:
[1] = test system: JAK3(JH1domain-catalytic)
LZK = test system: T1, LZK
T1 construct: gene MAP3K13

LOK = test system: T2, LOK
T2 construct: gene STK10

MEK2 = test system: T3, MEK2
T3 construct: gene MAP2K2

MEK4 = test system: T4, MEK4
T4 construct: gene MAP2K4
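Further: kd values determined as follow-up on hits from a single-replicate KINOMEscan panel screen.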

COc1cccc(C2=C(Nc3cc(Cl)c(O)c(Cl)c3)C(=O)NC2=O)c1 [SB-390767]
Kd [1]: 0.12 µM
Kd (LTK): > 10 µM

Cc1c(Cn2c(C)c(C)n3c(=O)cc(N4CCOCC4)nc23)cccc1C(F)(F)F [GSK2328680]
Kd (LATS1): > 10 µM

COc1ccc(Nc2nccc(N3CCC(NC(=O)C(C)c4ccc(Cl)cc4)CC3)n2)cc1 (stereo not drawn) [GSK1379812]
Kd (LATS2): > 10 µM

CCn1c(-c2c(N)noc2C)nc2cnccc21 [SB-737856]
Kd (LIMK2): > 10 µM

CC(=O)c1c(C)c2cnc(Nc3ccc(N4CCNCC4)cn3)nc2n(C2CCCC2)c1=O
Kd (LIMK2): > 10 µM
Kd (LZK): > 10 µM

CS(=O)(=O)Cc1ccc(Nc2nccc(-c3c(-c4cccc(NC(=O)C5CCCCC5)c4)nn4ncccc34)n2)cc1 [GSK350559]
Kd (LOK): 0.36 µM

Cc1ccc(NC(=O)c2ccc(Cl)cc2)cc1-c1ccc(C(=O)Nc2ccncc2)cc1 [GSK1398467]
Kd (LRRK2): > 10 µM
Kd (MARK2): > 10 µM

COc1cccc(NC(=O)Nc2ccc(C)c(-c3ccc(C(=O)Nc4ccncc4)cc3)c2)c1 [GSK1398474]
Kd (LYN): 4.4 µM
Kd (MAK): > 10 µM

COc1ccc(Nc2nccc(N3CCC(NC(=O)c4cc5ccccc5s4)C3)n2)cc1 (stereo not drawn) [GSK1379738]
Kd (MAK): > 10 µM

CNCc1ccc2nc(NC(=O)c3ccc(C(C)(C)C)cc3)cn2c1
Kd (MAP3K15): 3.8 µM

COc1ccc(-c2coc3ccc(-c4nnc(C)o4)cc23)cc1
Kd (MARK4): > 10 µM

Cc1ccccc1Cn1ccn2c(=O)cc(N3CCOCC3)nc12 [GSK2269905]
Kd (MARK4): > 10 µM

CCc1ccc(-c2ccc3c(c2)-c2n[nH]cc2S(=O)(=O)N3C)cc1
Kd (MEK2): > 10 µM

O=C(Nc1n[nH]c2nc(-c3cccs3)c(Br)cc12)C1CC1 [SB-735297]
Kd (MEK4): > 10 µM
